Assay results published in the supplement of paper PMC10338343.
± gives the standard deviation.

Tests used:
[1] = system: MILI (PIWIL2) piRISC loaded with L1MC piRNA (26 nt); test: pre-steady-state target cleavage rate (min^-1); guide: L1MC piRNA 5'p-UAACUAAAUACUAUGCAAGCUGUAGG; higher = faster piRNA-guided slicing of the target
How it was run: (§1)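 A transcribed, DNA-blocked target RNA library (0.1 nM) and 1 nM active affinity-purified piRISC bearing one synthetic guide were incubated in HEPES–potassium acetate buffer at 33 °C for 0–8 or 0–960 min, either with or without 500 nM GTSF1 partner protein. Uncleaved targets were sequenced, normalised to depth and to weakly complementary targets, and pooled over three trials, with k3 capped at 0.0001 min^-1. The pre-steady-state cleavage rate was derived with a burst-and-steady-state fit.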

[2] = system: EfPiwi piRISC loaded with L1MC piRNA (26 nt); test: pre-steady-state target cleavage rate (min^-1); auxiliary factor: 500 nM Ephydatia muelleri Gtsf1; guide: L1MC piRNA 5'p-UAACUAAAUACUAUGCAAGCUGUAGG; MIWI and MILI are mouse PIWI proteins and EfPiwi is from a freshwater sponge; tags in brackets are library labels; higher = faster piRNA-guided slicing of the target
How it was run: as §1

[3] = auxiliary factor: 500 nM mouse GTSF1

| Sequence | pre-steady-state target cleavage rate [1, 3] | pre-steady-state target cleavage rate [2] | pre-steady-state target cleavage rate ([1]; auxiliary factor: none (no GTSF1)) |
| --- | --- | --- | --- |
| UCCUGCUACAGCUUGCAUACUAUUUAGUAA | 0.0862 ± 0.018 | 0.00476 ± 0.0026 |  |
| UCCUCCUACAGCUUGCAUAGUUUUUACAAA | 0.0506 ± 0.013 | 0.00552 ± 0.0037 |  |
| UCCUCCUACAGCUUGCAUAGUAUAUAGAAA | 0.105 ± 0.028 | 0.00329 ± 0.0015 |  |
| UCCUGCUACAGCUUGCAUAGUAUUAUCUAA | 0.0551 ± 0.014 | 0.00395 ± 0.0027 |  |
| UCCUGGUACAGCUUGCAUAGUAUUAAGUAA | 0.128 ± 0.035 | 0.0031 ± 0.0028 |  |
| UCCUGCUACACCUUGCAUAGUAUUAAGUUA | 0.178 ± 0.034 | 0.00618 ± 0.0036 |  |
| UCCUGGAUCAGCAUGCAUAGUAUUUAGAUA | 0.149 ± 0.017 | 0.0044 ± 0.0024 |  |
| UCCUGGUACAGCUUGCAUAGUUAUUAGUAA | 0.01 ± 0.0044 | 0.00807 ± 0.0043 |  |
| UCCUGGAACACGUUGCAUAGUAUUUAGUAA | 0.254 ± 0.036 | 0.00365 ± 0.0034 |  |
| UCCUGCUACAGCUUGCAUACUAUUUAGAUA | 0.0214 ± 0.0094 | 0.00382 ± 0.002 |  |
| UCCUGGAUGUCCUUGCAUAGUAUUUAGGUA | 0.0702 ± 0.017 | 0.00431 ± 0.0026 |  |
| UCCUGGAACACCUUGCAUAGUAUUAAGUUA | 0.189 ± 0.034 | 0.00303 ± 0.0027 |  |
| UCCUGCUACAGCUUGCAUAGAAUUUAGUAA | 0.237 ± 0.062 | 0.00358 ± 0.0016 |  |
| UCCUGCUACAGCUUGCAUACUAUUUACUUA | 0.0359 ± 0.011 | 0.00325 ± 0.0023 |  |
| UCCUCCUACAGCAUGCAUAGUAUUUACAAA | 0.205 ± 0.037 | 0.00397 ± 0.0026 |  |
| UCCUCCUACAGCAUGCAUAGAAUUUAGUUA | 0.176 ± 0.044 | 0.00245 ± 0.0015 |  |
| UCCUGGAUGUGCUUCCAAAGUAUUUAGUUA | 0.0214 ± 0.0068 | 0.00463 ± 0.0046 |  |
| UCCUCCUUGAGCUUGCAUAGUAUUUAGAAA | 0.145 ± 0.025 | 0.00549 ± 0.0018 |  |
| UCCUGCUACAGCUUGCAUAGUAUUUAAUUA | 0.126 ± 0.03 | 0.00612 ± 0.0025 |  |
| UCCUGGAUCUGCUUCCAUAGUAUUUAGUUA | 0.0239 ± 0.0067 | 0.00326 ± 0.0022 |  |
| UCCUCCUACUGCUUGCAUAGUAUUUAGAAA | 0.0658 ± 0.017 | 0.00462 ± 0.0021 |  |
| UCCUGGAACAGCUAGCAUAGUAUUUAGAAA | 0.219 ± 0.034 | 0.00262 ± 0.0023 |  |
| UCCUGGAUGAGCUUGCAUAGUAUUUAGUCA | 0.172 ± 0.015 | 0.00793 ± 0.0032 |  |
| UCCUCCUACAGCUUGCAUAGUAAUUACUUA | 0.0937 ± 0.025 | 0.005 ± 0.0027 |  |
| UCCUGCUACUGCUUCCAUAGUAUUUAGUUA | 0.0453 ± 0.014 | 0.00205 ± 0.0016 |  |
| UCCUGGAACAGCUUGCAUAGUAUUUAGUA | 0.191 ± 0.02 | 0.00384 ± 0.0024 |  |
| UCCUGGAUCUGCUUGCAUAGUAUUUAGAUA | 0.0934 ± 0.016 | 0.00401 ± 0.0022 |  |
| UCCUCCUACAGCUUGCAUAGUAUUUACUAA | 0.114 ± 0.027 | 0.00569 ± 0.003 |  |

| Sequence | pre-steady-state target cleavage rate [1, 3] | pre-steady-state target cleavage rate [2] | pre-steady-state target cleavage rate ([1]; auxiliary factor: none (no GTSF1)) |
| --- | --- | --- | --- |
| UCCUGGAUGUCCUUGCAUAGUAUUUAGUCUA | 0.0325 ± 0.01 | 0.00301 ± 0.0024 |  |
| UCCUGGAUCAGCUUGCAUAGUUUUUAGUAA | 0.0337 ± 0.0089 | 0.00477 ± 0.0025 |  |
| UCCUGGAACACCUUGCAUAGUAUAUAGUUA | 0.189 ± 0.033 | 0.0051 ± 0.0035 |  |
| UCCUGGAACAGCUUGCAUAGUAAUUAGAAA | 0.0609 ± 0.018 | 0.00338 ± 0.0026 |  |
| UCCUGCUACAGCUUGCAUAGUAUUUAGUAA | 0.182 ± 0.024 | 0.00553 ± 0.0022 |  |
| UCCUGGUACAGCUUGCAAAGUAUUUUCAAA | 0.0283 ± 0.012 | 0.00424 ± 0.0036 |  |
| UCCUGGAAGUCCUUGCAUAGUAUUUAGUAA | 0.122 ± 0.021 | 0.00346 ± 0.0028 |  |
| UCCUGGAACAGCUUGCAUAGUAAAUAGAAA | 0.0493 ± 0.016 | 0.00337 ± 0.0028 |  |
| UCCUCCUACAGCUUGCAUAGGUAUUUAGUUA |  | 0.0036 ± 0.0026 | 0.00373 ± 0.0024 |
| UCCUGCUACAGGUUGCAUAGUAUUUUCAAA | 0.0101 ± 0.0054 | 0.00243 ± 0.0019 |  |
| UCCUCCUACAGCUUGCAUAGUAUUAUCUAA | 0.187 ± 0.045 | 0.00413 ± 0.0033 |  |
| UCCUGCUACAGCAUGCAUAGUAUUUAGAAA | 0.188 ± 0.041 | 0.00416 ± 0.0014 |  |
| UCCUGGAUGAGCUUGCAUAGUAUUUACAUA | 0.0149 ± 0.0065 | 0.00323 ± 0.0028 |  |
| UCCUCCAACAGCUUGCAUAGUAUUUACUUA | 0.122 ± 0.022 | 0.00475 ± 0.0037 |  |
| UCCUCCUACAGCUUGCAUAGUUAAUAGUAA | 0.0122 ± 0.0056 | 0.00511 ± 0.003 |  |
| UCCUCCUACAGCUUGCAUAGAUUUUAGAAA | 0.0147 ± 0.0053 | 0.00312 ± 0.0024 |  |
| UCCUGCUACAGCUUGCAUAGAAAUUAGUUA | 0.059 ± 0.015 | 0.0026 ± 0.0021 |  |
| UCCUGGAACAGCUUGCAUAGAAUUUUGUUA | 0.0296 ± 0.01 | 0.00229 ± 0.0021 |  |
| UCCUGGAUGUCCUUGCAUAGUAUGUAGUUA | 0.107 ± 0.022 | 0.00374 ± 0.0037 |  |
| UCCUGCUACAGCUAGCAUAGUAUUUAGAUA | 0.151 ± 0.028 | 0.00409 ± 0.0015 |  |
| UCCUCCUACAGCUUGCAAAGUAUUUUGUUA | 0.0808 ± 0.011 | 0.00453 ± 0.0028 |  |
| UCCUGCUACUGCUUGCAUAGUAUUUAGAUA | 0.0911 ± 0.022 | 0.00383 ± 0.0018 |  |
| UCCUCCUACACCUUGCAUAGAAUUUAGUUA | 0.0594 ± 0.019 | 0.0018 ± 0.0016 |  |
| UCCUCCUACAGCUUGCAUAGUUAUUAGUUA | 0.0492 ± 0.015 | 0.0094 ± 0.0036 |  |
| UCCUGCUACAGCUUGCAUACGUAUUUAGUUA | 0.00697 ± 0.0042 | 0.00225 ± 0.0022 |  |
| UCCUCCUACAGCUUGCAUAGUUUUUUCAAA | 0.0513 ± 0.014 | 0.00481 ± 0.0034 |  |
| UCCUCCUACACCUUGCAUAGUAUUAAGUUA | 0.178 ± 0.036 | 0.00451 ± 0.0025 |  |
